This is part of a sample that, as a whole, favours compounds with a hit. Of some 79,000 tested, about 15% had one in any assay. A number with no mark means an inactive call. No stated cut-off is given here; in the data, active means growth inhibition above about 70%; inactive means the rest.
Experiment: NCI Yeast Anticancer Drug Screen. Data for the bub3 strain (AID 167)
Details: S. cerevisiae bub3 mutant strain, at 50.0 µM, stronger effect = higher value
Method in brief: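 Readout: yeast growth inhibition, expressed relative to vehicle-only wells. The test organism is a mutant strain from a panel with lesions in DNA repair or checkpoint genes.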

Compound	growth inhibition [%]
CCOc1cccc(C=Nc2ccccc2SSc2ccccc2N=Cc2cccc(OCC)c2O)c1O	68.6
c1csc(NC(Nc2nccs2)C23CC4CC(CC(C4)C2)C3)n1	1.1
O=C1C(Cc2ccc(O)cc2)NC(=S)N1c1ccccc1 (stereo not given)	20
CO/N=C1\C(O)CC2C(C)(CCC3C2(C)CCC2(C)C4CC(C)(C)CCC4(C)CCC32C)C1C (stereo not given)	-1.45
CCOc1cn(C2OC(CO)C(O)C2O)c(=O)[nH]c1=O (stereo not given)	-25.2
OCC1CCN(CCOCc2ccccc2)C1 (stereo not given)	-7.05
Cc1cc(C(C)(C)C)ccc1S(=O)(=O)/C=C/c1ccccc1	-1.7
N#CC1C=CN(Cc2ccccc2)C=C1C(=O)c1ccccc1 (stereo not given)	7.6
CC1=NN(C(=O)c2ccc(Cl)cc2)C(=O)C1N=Nc1ccc(S(=O)(=O)Nc2ccccn2)cc1 (stereo not given)	-10.6
CCCCCCCCCCCCCCCCOc1ccc(N)cc1	19
O=S1(=O)C2C=CC1CCCC2	-11.6
Cn1ncc2c(N)nc(NCCO)nc21	13.7
O=CC(O)C(O)C(O)C(O)COC1OC(CO)C(O)C(O)C1O (stereo not given)	23
CC(O)CNCC(C)(C)N (stereo not given)	3.15
CC(=O)OCC(OC(C)=O)C(OC(C)=O)C(/C=C/N=[N+]([O-])c1ccccc1)OC(C)=O (stereo not given)	48.6
O=C(/C=C/c1ccco1)CCN1CCOCC1	-7.25
CC1CC2C3(C1)CC(C(=O)OC3=O)C2(C)C (stereo not given)	-2.1
CCOC(=O)c1ccc(-c2cccs2)[nH]1	27
CS(=O)(=O)ON1C(=O)c2ccccc2C1=O	-2.6
O=C(Nc1cc(-c2ccccc2)[nH]n1)c1ccccc1Cl	42.1

Compound	growth inhibition [%]
C1=CCc2cc3c(cc2=C1)C=c1ccccc1=3	-8.2
CCCNC(=O)Nc1ccc2c(c1)Cc1cc([N+](=O)[O-])ccc1-2	6.75
CCCCCC(=C/c1ccccc1)/C=N/N1CCN(/N=C/C(=C/c2ccccc2)CCCCC)CC1	-0.85
CCc1cccc(CC)c1NC1=CC(=O)C(=O)c2ccccc21	34.2
COc1ccc(CNc2ccccc2C(=O)O)cc1OC	32.8
Brc1nc(-[n+]2ccccc2)[n-]c1Br	1.5
COC(=O)C(N)CSc1ccc([N+](=O)[O-])cc1[N+](=O)[O-] (stereo not given)	16.1
Oc1cc2cc(-c3ccccc3)[nH]c2c2ccccc12	-2.1
CCCCS/C=C\C(=O)OCC	0.15
CCOC(=O)c1c2cccccc-2nc1Nc1cccc2c(C)ccnc12	-16.1
CC1=NN(C(=O)c2ccncc2)C(=O)C1N=Nc1ccc(F)cc1 (stereo not given)	-7.15
CCOC(=O)c1ccc(NC(=O)CCCCl)cc1	12.7
Cc1[nH]c(=O)[nH]c(=O)c1/C=C/C(=O)NC(CO)CS(=O)CS(C)=O (stereo not given)	5.6
C[N+]12C=CC=C1C(N1CCCC1)c1sc(-c3ccc(Cl)cc3)cc12 (stereo not given)	0.55
Cc1nc(N=C(N)N)nc2ccccc12	2.65
N#CCOS(=O)(=O)O	-3.25
Nc1ncccc1C(=O)O	-0.35
CN(C)CCNC(=O)c1cccc2nc3c(C(=O)NCCN(C)C)cccc3nc12	-34.1
COc1ccc2c(C(=O)O)cc3c4ccccc4ncc3c2c1	-17.9
CC(C)COP(C)(=O)C(N)(C(F)(F)F)C(F)(F)F (stereo not given)	40.1
